Several values for one entry are separate records, joined by “and”; a condition that tells them apart may be missing. Equal entries are not always repeated. In all, about 5,500 compounds went through this assay and about 2,000 (36%) were called active. Another 18% or so got no clear call; they are omitted. This is one part of the list. Unmarked numbers belong to inactive results. Rule as the data show it: active = normalized growth mostly below about 0.91 (no sharp cut-off); inconclusive = no clear call, values can overlap the other calls; inactive = mostly above about 0.92.
Experiment: chemical genetic growth profiling, strain panel (AID 1159580);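 also: tested at 20 µM; growth read once vehicle control cultures reached saturation at 30 °C; 1 = growth at the plate median or of vehicle wells; lower values mean less growth of the strain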
Conditions: growth OD
[1] = S. cerevisiae deletion strains, locus YJR075W, strain HOC1, stronger effect = lower value
[2] = S. cerevisiae deletion strains, locus YMR263W, strain SAP30, stronger effect = lower value
[3] = S. cerevisiae deletion strains, locus YMR307W, strain GAS1, stronger effect = lower value
[4] = S. cerevisiae deletion strains, locus YNL128W, strain TEP1, stronger effect = lower value
[5] = S. cerevisiae deletion strains, locus YNL153C, strain GIM3, stronger effect = lower value
[6] = S. cerevisiae deletion strains, locus YPL055C, strain LGE1, stronger effect = lower value

CCSC(N)=Nc1ccc(C(F)(F)F)cc1
normalized growth (S. cerevisiae deletion strains, locus YAL040C, strain CLN3, stronger effect = lower value): 0.942 | normalized growth (S. cerevisiae deletion strains, locus YCL061C, strain MRC1 (second series), stronger effect = lower value): 0.997 | normalized growth (S. cerevisiae deletion strains, locus YDR363W, strain ESC2, stronger effect = lower value): 0.98 | normalized growth (S. cerevisiae deletion strains, locus YER002W, strain NOP16, stronger effect = lower value): 1.03 | normalized growth (S. cerevisiae deletion strains, locus YGR229C, strain SMI1, stronger effect = lower value): 0.931 | normalized growth [1]: 1.01 | normalized growth [2]: 1 | normalized growth [3]: 1 | normalized growth [4]: 1.01 | normalized growth [5]: 1 | normalized growth (S. cerevisiae deletion strains, locus YNL175C, strain NOP13, stronger effect = lower value): 1.01 | normalized growth (S. cerevisiae deletion strains, locus YNL197C, strain WHI3, stronger effect = lower value): 1.03 | normalized growth (S. cerevisiae deletion strains, locus YNL224C, strain SQS1, stronger effect = lower value): 0.997 | normalized growth (S. cerevisiae deletion strains, locus YOR083W, strain WHI5 (second series), stronger effect = lower value): 0.989 | normalized growth [6]: 0.986

O=S(=O)(N/N=C\c1ccc(Cl)cc1)c1ccc(-c2ccccn2)s1
normalized growth (S. cerevisiae deletion strains, locus YAL013W, strain DEP1, stronger effect = lower value): 0.973 | normalized growth (S. cerevisiae deletion strains, locus YAR019C, strain CDC15, stronger effect = lower value): 0.993 | normalized growth (S. cerevisiae deletion strains, locus YBL105C, strain PKC1, stronger effect = lower value): 0.981 | normalized growth (S. cerevisiae deletion strains, locus YBR135W, strain CKS1, stronger effect = lower value): 0.98 | normalized growth (S. cerevisiae deletion strains, locus YBR136W, strain MEC1, stronger effect = lower value): 0.982 | normalized growth (S. cerevisiae deletion strains, locus YBR160W, strain CDC28, stronger effect = lower value): 0.969 | normalized growth (S. cerevisiae deletion strains, locus YBR229C, strain ROT2, stronger effect = lower value): 0.994 | normalized growth (S. cerevisiae deletion strains, locus YDL017W, strain CDC7, stronger effect = lower value): 0.978 | normalized growth (S. cerevisiae deletion strains, locus YDL028C, strain MPS1, stronger effect = lower value): 0.969 | normalized growth (S. cerevisiae deletion strains, locus YDL101C, strain DUN1, stronger effect = lower value): 0.979 and 0.977 | normalized growth (S. cerevisiae deletion strains, locus YDL108W, strain KIN28, stronger effect = lower value): 0.976 | normalized growth (S. cerevisiae deletion strains, locus YDL132W, strain cdc53, stronger effect = lower value): 0.975 | normalized growth (S. cerevisiae deletion strains, locus YDL134C, strain PPH21, stronger effect = lower value): 0.931 | normalized growth (S. cerevisiae deletion strains, locus YDL214C, strain PRR2, stronger effect = lower value): 0.98 | normalized growth (S. cerevisiae deletion strains, locus YDR052C, strain DBF4, stronger effect = lower value): 0.97 | normalized growth (S. cerevisiae deletion strains, locus YDR054C, strain cdc34, stronger effect = lower value): 0.979 | normalized growth (S. cerevisiae deletion strains, locus YDR150W, strain NUM1, stronger effect = lower value): 0.976 | normalized growth (S. cerevisiae deletion strains, locus YDR226W, strain ADK1, stronger effect = lower value): 0.988 | normalized growth (S. cerevisiae deletion strains, locus YDR477W, strain SNF1, stronger effect = lower value): 0.958 | normalized growth (S. cerevisiae deletion strains, locus YEL061C, strain CIN8, stronger effect = lower value): 0.935 | normalized growth (S. cerevisiae deletion strains, locus YER123W, strain YCK3, stronger effect = lower value): 0.96 | normalized growth (S. cerevisiae deletion strains, locus YER133W, strain GLC7, stronger effect = lower value): 0.99 | normalized growth (S. cerevisiae deletion strains, locus YFL009W, strain cdc4, stronger effect = lower value): 0.974 | normalized growth (S. cerevisiae deletion strains, locus YFL029C, strain CAK1, stronger effect = lower value): 0.994 | normalized growth (S. cerevisiae deletion strains, locus YFR003C, strain YPI1, stronger effect = lower value): 0.976 | normalized growth (S. cerevisiae deletion strains, locus YFR019W, strain FAB1, stronger effect = lower value): 0.976 | normalized growth (S. cerevisiae deletion strains, locus YFR028C, strain CDC14, stronger effect = lower value): 0.973 | normalized growth (S. cerevisiae deletion strains, locus YGR040W, strain KSS1, stronger effect = lower value): 0.96 | normalized growth (S. cerevisiae deletion strains, locus YGR052W, strain FMP48, stronger effect = lower value): 0.947 | normalized growth (S. cerevisiae deletion strains, locus YGR078C, strain PAC10, stronger effect = lower value): 0.975 | normalized growth (S. cerevisiae deletion strains, locus YGR092W, strain DBF2, stronger effect = lower value): 0.942 | normalized growth (S. cerevisiae deletion strains, locus YHR030C, strain SLT2, stronger effect = lower value): 0.797 and 1.04 | normalized growth (S. cerevisiae deletion strains, locus YHR079C, strain IRE1, stronger effect = lower value): 1.07 | normalized growth (S. cerevisiae deletion strains, locus YHR082C, strain KSP1, stronger effect = lower value): 1.02 | normalized growth (S. cerevisiae deletion strains, locus YHR087W, strain rtc3, stronger effect = lower value): 0.998 | normalized growth (S. cerevisiae deletion strains, locus YHR205W, strain SCH9, stronger effect = lower value): 0.983 | normalized growth (S. cerevisiae deletion strains, locus YIL147C, strain SLN1, stronger effect = lower value): 0.975 | normalized growth (S. cerevisiae deletion strains, locus YJL095W, strain BCK1, stronger effect = lower value): 0.961 | normalized growth (S. cerevisiae deletion strains, locus YJL128C, strain PBS2, stronger effect = lower value): 0.946 | normalized growth (S. cerevisiae deletion strains, locus YJL157C, strain FAR1, stronger effect = lower value): 0.98 | normalized growth (S. cerevisiae deletion strains, locus YJL187C, strain SWE1, stronger effect = lower value): 1.02 | normalized growth (S. cerevisiae deletion strains, locus YJR016C, strain ILV3, stronger effect = lower value): 0.976 | normalized growth (S. cerevisiae deletion strains, locus YJR043C, strain POL32, stronger effect = lower value): 0.947 | normalized growth (S. cerevisiae deletion strains, locus YJR066W, strain TOR1 (second series), stronger effect = lower value): 0.996 | normalized growth (S. cerevisiae deletion strains, locus YJR066W, strain TOR1, stronger effect = lower value): 1.05 | normalized growth [1]: 0.988 | normalized growth (S. cerevisiae deletion strains, locus YKL048C, strain ELM1, stronger effect = lower value): 0.959 | normalized growth (S. cerevisiae deletion strains, locus YKL067W, strain YNK1, stronger effect = lower value): 0.976 | normalized growth (S. cerevisiae deletion strains, locus YKL101W, strain HSL1, stronger effect = lower value): 0.949 | normalized growth (S. cerevisiae deletion strains, locus YKL190W, strain CNB1, stronger effect = lower value): 0.924 (active) | normalized growth (S. cerevisiae deletion strains, locus YKL193C, strain SDS22, stronger effect = lower value): 0.977 | normalized growth (S. cerevisiae deletion strains, locus YKL203C, strain TOR2, stronger effect = lower value): 1.04 | normalized growth (S. cerevisiae deletion strains, locus YLR039C, strain RIC1, stronger effect = lower value): 0.465 (active) | normalized growth (S. cerevisiae deletion strains, locus YLR058C, strain SHM2 (second series), stronger effect = lower value): 0.996 | normalized growth (S. cerevisiae deletion strains, locus YLR085C, strain ARP6, stronger effect = lower value): 0.912 | normalized growth (S. cerevisiae deletion strains, locus YLR113W, strain HOG1, stronger effect = lower value): 0.888 | normalized growth (S. cerevisiae deletion strains, locus YLR133W, strain CKI1, stronger effect = lower value): 0.967 | normalized growth (S. cerevisiae deletion strains, locus YLR262C, strain YPT6, stronger effect = lower value): 0.427 (active) | normalized growth (S. cerevisiae deletion strains, locus YLR403W, strain SFP1, stronger effect = lower value): 0.95 | normalized growth (S. cerevisiae deletion strains, locus YML070W, strain DAK1, stronger effect = lower value): 0.938 | normalized growth (S. cerevisiae deletion strains, locus YML094W, strain GIM5, stronger effect = lower value): 0.95 | normalized growth (S. cerevisiae deletion strains, locus YMR001C, strain CDC5, stronger effect = lower value): 0.99 | normalized growth (S. cerevisiae deletion strains, locus YMR205C, strain PFK2 (second series), stronger effect = lower value): 0.969 | normalized growth (S. cerevisiae deletion strains, locus YMR219W, strain ESC1, stronger effect = lower value): 0.998 | normalized growth [2]: 0.976 | normalized growth (S. cerevisiae deletion strains, locus YMR277W, strain FCP1, stronger effect = lower value): 0.978 | normalized growth [3]: 0.712 | normalized growth (S. cerevisiae deletion strains, locus YNL006W, strain LST8, stronger effect = lower value): 0.994 | normalized growth (S. cerevisiae deletion strains, locus YNL020C, strain ARK1, stronger effect = lower value): 0.953 | normalized growth [4]: 0.975 | normalized growth [5]: 0.976 | normalized growth (S. cerevisiae deletion strains, locus YNL161W, strain CBK1, stronger effect = lower value): 0.986 | normalized growth (S. cerevisiae deletion strains, locus YNL183C, strain NPR1, stronger effect = lower value): 0.967 | normalized growth (S. cerevisiae deletion strains, locus YNL207W, strain RIO2, stronger effect = lower value): 0.977 | normalized growth (S. cerevisiae deletion strains, locus YNL222W, strain SSU72, stronger effect = lower value): 0.978 | normalized growth (S. cerevisiae deletion strains, locus YNL298W, strain CLA4 (second series), stronger effect = lower value): 0.826 (active) | normalized growth (S. cerevisiae deletion strains, locus YNL307C, strain MCK1 (second series), stronger effect = lower value): 0.969 | normalized growth (S. cerevisiae deletion strains, locus YNL322C, strain KRE1, stronger effect = lower value): 1 | normalized growth (S. cerevisiae deletion strains, locus YNR030W, strain Alg12, stronger effect = lower value): 0.856 (active) | normalized growth (S. cerevisiae deletion strains, locus YOL006C, strain TOP1, stronger effect = lower value): 0.838 | normalized growth (S. cerevisiae deletion strains, locus YOL078W, strain AVO1, stronger effect = lower value): 0.963 | normalized growth (S. cerevisiae deletion strains, locus YOL136C, strain PFK27, stronger effect = lower value): 0.94 | normalized growth (S. cerevisiae deletion strains, locus YOR061W, strain CKA2, stronger effect = lower value): 0.966 | normalized growth (S. cerevisiae deletion strains, locus YOR119C, strain RIO1, stronger effect = lower value): 1.01 | normalized growth (S. cerevisiae deletion strains, locus YOR231W, strain MKK1, stronger effect = lower value): 0.945 | normalized growth (S. cerevisiae deletion strains, locus YOR329C, strain SCD5, stronger effect = lower value): 0.984 | normalized growth (S. cerevisiae deletion strains, locus YPL031C, strain PHO85, stronger effect = lower value): 0.969 | normalized growth [6]: 1.1 | normalized growth (S. cerevisiae deletion strains, locus YPL153C, strain RAD53, stronger effect = lower value): 0.963 | normalized growth (S. cerevisiae deletion strains, locus YPL204W, strain HRR25, stronger effect = lower value): 0.951 | normalized growth (S. cerevisiae deletion strains, locus YPL209C, strain IPL1, stronger effect = lower value): 0.974 | normalized growth (S. cerevisiae deletion strains, locus YPL241C, strain CIN2, stronger effect = lower value): 0.894 | normalized growth (S. cerevisiae deletion strains, locus YPL256C, strain CLN2, stronger effect = lower value): 1.03 | normalized growth (S. cerevisiae deletion strains, locus YPR025C, strain CCL1, stronger effect = lower value): 0.982 | normalized growth (S. cerevisiae deletion strains, locus YPR106W, strain ISR1, stronger effect = lower value): 0.986 | normalized growth (S. cerevisiae deletion strains, locus YPR111W, strain DBF20, stronger effect = lower value): 0.967 | normalized growth (S. cerevisiae deletion strains, locus YPR135W, strain CTF4, stronger effect = lower value): 0.711 | normalized growth (S. cerevisiae deletion strains, strain NNK1, stronger effect = lower value): 0.996 | normalized growth (S. cerevisiae deletion strains, strain TSCII, stronger effect = lower value): 0.984 | normalized growth (S. cerevisiae strains, strain wild type, stronger effect = lower value): 0.897 (active)
